The full list was thinned out, with hits kept by preference.
HT1080 IDH1KD tx = qHTS for induction of synthetic lethality in tumor cells producing 2HG: qHTS for the HT-1080-IDH1KD cell line; 360,000 compounds, 2% hits; Potency, µM (highest dose often 46.1 µM), most hits filed as cytotoxic; HT-1080 IDH1 knockdown viability, ATP luminescence, 48 h
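Knockdown cells (IDH1KD HT-1080) received compounds 2 h after plating at 750 cells/well and were kept 48 h at 37 °C in 5% FBS RPMI. A CellTiter-Glo luminescence read gave % activity for curve fitting.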
DT40 TDP1 no CPT = qHTS for Inhibitors of human tyrosyl-DNA phosphodiesterase 1 (TDP1): qHTS in cells in absence of CPT | DT40 Tdp1-/- hTDP1 cells, no CPT, ATP luminescence, 48 h | Potency, µM (titrated, usually from 46.2 µM), actives largely listed as inhibitors | 420,000 compounds, 15% hits | AID 686978, 2013; further: nearly all actives have a fitted effect of over 55% in size
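Chicken DT40 Tdp1-/- cells stably complemented with human TDP1 were seeded at 400 cells/well with DMSO in place of 20 nM camptothecin. After compound pinning, cells grew at least 48 hr at 37 °C; viability read by CellTiter-Glo luminescence.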
IL1B secr inh = qHTS for Inhibitors of Inflammasome Signaling: IL-1-beta AlphaLISA Primary Screen; THP-1 LPS/ATP IL-1B secretion, AlphaLISA, 16 h; active compounds read low; activity change, % at 57.5 µM; 360,000 compounds, 4.7% hits; AID 743279, 2014; in the data active means activity change below about -50%; inconclusive means mostly about -30% to -49%
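Secreted IL-1B measured by AlphaLISA bead assay after 16 h compound exposure of THP-1 cells; compounds (final up to 57.5 uM) added 1 h before LPS (250 ng/mL) and ATP (1.25 mM) stimulation; lower signal means less secretion.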
HT1080NT lethal = qHTS for induction of synthetic lethality in tumor cells producing 2HG: qHTS for the HT-1080-NT fibrosarcoma cell line. Potency, µM (highest dose often 46.1 µM), most hits filed as cytotoxic. HT-1080-NT fibrosarcoma viability, CellTiter-Glo ATP luminescence, 48 h. AID 686970, 2013. 360,000 compounds, 1.6% hits;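 further: NT is the 2HG producing partner of a matched IDH1 knockdown line; nearly all actives have a fitted effect of over 55% in size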
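Compounds were tested in concentration-response format on HT-1080-NT cells for 48 hours at 37 degrees C. Cell viability came from CellTiter-Glo luminescence; curves were classified by r2, response magnitude and activity.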
ALOX12 inh = Primary qHTS assay for inhibitors of human arachidonate 12S-lipoxygenase (ALOX12): Round 2; Polyunsaturated fatty acid lipoxygenase ALOX12 (Homo sapiens), P18054; purified 12hLO, xylenol orange hydroperoxide absorbance; Potency, µM (series often up to 108 µM), most hits filed as inhibitors; 580,000 compounds, 1.1% hits
Target sequence (P18054 whole entry, looked up): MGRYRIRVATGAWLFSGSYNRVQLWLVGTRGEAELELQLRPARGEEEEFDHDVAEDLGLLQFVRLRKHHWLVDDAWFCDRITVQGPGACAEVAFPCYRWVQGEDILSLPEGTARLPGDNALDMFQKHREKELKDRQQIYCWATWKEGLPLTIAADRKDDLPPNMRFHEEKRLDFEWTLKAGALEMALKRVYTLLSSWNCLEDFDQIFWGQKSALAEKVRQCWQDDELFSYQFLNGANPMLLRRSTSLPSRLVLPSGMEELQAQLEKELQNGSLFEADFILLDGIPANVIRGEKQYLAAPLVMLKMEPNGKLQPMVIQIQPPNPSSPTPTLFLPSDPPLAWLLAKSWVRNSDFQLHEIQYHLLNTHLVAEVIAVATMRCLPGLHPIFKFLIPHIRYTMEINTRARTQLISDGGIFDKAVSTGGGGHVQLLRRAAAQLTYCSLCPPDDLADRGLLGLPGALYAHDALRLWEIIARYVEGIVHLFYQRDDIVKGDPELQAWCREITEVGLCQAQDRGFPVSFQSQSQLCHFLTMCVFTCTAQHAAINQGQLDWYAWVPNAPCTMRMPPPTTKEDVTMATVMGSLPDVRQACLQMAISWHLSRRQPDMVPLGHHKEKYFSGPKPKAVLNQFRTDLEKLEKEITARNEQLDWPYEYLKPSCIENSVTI
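Purified human 12hLO at 150 nM in 25 mM Hepes, 0.01% Triton X-100, pH 7.0, preincubated 15 min at room temperature with compound. Reaction started with 40 uM arachidonic acid, 30 min at room temperature. Hydroperoxide measured by Fe-xylenol orange, 573/405 nm absorbance ratio.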
DT40 TDP1 CPT = qHTS for Inhibitors of human tyrosyl-DNA phosphodiesterase 1 (TDP1): qHTS in cells in presence of CPT; Potency, µM (highest dose often 46.2 µM), actives largely listed as inhibitors; chicken DT40 Tdp1-/-;hTDP1 cells + 20 nM CPT, ATP luminescence, 48 h; 420,000 compounds, 12% hits; further: nearly all actives have a fitted effect of over 55% in size
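Chicken DT40 Tdp1-/- cells complemented with human TDP1, 400 cells/well, exposed to compounds plus 20 nM camptothecin for at least 48 h at 37 C; viability read as ATP content by CellTiter-Glo luminescence.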
Hits are given with their value; - = inactive; ? = inconclusive; . = not tested or not shown; [ ] = remark or other dose. Unless noted, the call rests on the fitted dose curve; in most records, active means well fitted curve in the direction sought with a large enough effect; inconclusive means small, poorly fitted or top-dose-only effect, or another doubt; inactive means no such curve, though single readings can be large; an effect the other way counts as inactive or inconclusive.

SMILES	HT1080 IDH1KD tx	DT40 TDP1 no CPT	IL1B secr inh	HT1080NT lethal	ALOX12 inh	DT40 TDP1 CPT
COc1cc(C(=O)N2CCc3c([nH]c4ccccc34)C2c2ccc(F)cc2)cc(OC)c1OC (centres undefined)	.	14.6µM	.	.	-	13µM
O=C(Nc1ccccc1O)C(c1ccccc1)c1ccccc1	-	7.3µM	-64	?	-	?
O=C1C=C(c2cccc(O)c2)CCC1	-	-	-	-	-	-
COc1ccccc1-c1nnc(SCC(=O)c2ccc(C3CCCCC3)cc2)n1Cc1ccco1	?	23µM	-	?	-	23µM
CCCCN(C)C(=O)C(=O)c1c(C)[nH]c2ccccc12	.	.	.	.	-	.
COCc1nc(C2CCCN(C(=O)c3cccc(C)c3)C2)no1 (centres undefined)	.	.	.	.	-	.
Cc1ccccc1OCc1nc(C2CN(C(=O)Cc3ccsc3)C2)no1	.	.	.	.	-	.
O=[N+]([O-])c1ccc(-c2nc(Nc3ccc(I)cc3)c3ccccc3n2)cc1	.	.	.	.	-	.
O=C(COC(=O)c1nc(Cl)ccc1Cl)c1ccc[nH]1	-	-	-	-	-	-
CCOc1c(CN)cccc1OC	.	.	.	.	-	.
Cc1cccc(OCC(=O)Nc2ccc3nc(Nc4cccc(C(F)(F)F)c4)cc(C)c3c2)c1	.	13µM	.	.	-	21µM
CCc1nc2c(c(-c3ccc(Cl)cc3)n1)CCN(Cc1ccsc1)CC2	.	.	.	.	-	.
Cn1c(NCC(O)c2ccccc2)nc2c1c(=O)n(Cc1ccc(Cl)c(Cl)c1)c(=O)n2C (centres undefined)	18.4µM	20.6µM	-66.5	20.6µM	?	20.6µM
Cc1ccc(NC(=O)CCc2ncc(-c3ccccc3)o2)nc1	.	.	.	.	-	.
O=c1cc2nc(-c3ccccc3)nc(SCc3cccc(Br)c3)n2[nH]1	.	9.2µM	.	.	-	?
COc1cc(NC(=O)c2ccc(C)cc2)c(OC)cc1NC(=O)CN1CCCCC1	?	29µM	?	?	-	21µM
COc1cc(C(=O)N(c2cc(C)cc(C)c2)C2C=CS(=O)(=O)C2)cc(OC)c1OC (centres undefined)	.	.	.	.	-	.
COCCNc1nnc(SCC(=O)NNC(=O)c2ccccc2)s1	-	?	-	-	-	?
COc1ccc(NCc2cccn2-c2nnc(N3CCOCC3)s2)c(OC)c1	.	-	.	.	-	-
N#CCSc1nnc(-c2sc3ccccc3c2Cl)o1	?	?	-93.5	?	-	?
COc1ccc(CNCCC(c2ccc(C)cc2)c2ccco2)cc1 (centres undefined)	.	7.31µM	.	.	?	11.6µM
N#Cc1ccc(CN2CCN(CC(=O)NCCc3ccc(Cl)cc3Cl)CC2)cc1	?	21µM	?	?	?	21µM
COc1ccc(CN2CCC(C(=O)Nc3ccc(Oc4cccnc4)cc3)CC2)c(C)c1C	-	2.91µM	-	-	-	?
Cc1c2ccncc2cc2c1[nH]c1ccccc12	13µM	6.5µM	-96	18µM	-	5.8µM
Cc1nc2ccc(S(=O)(=O)NCc3ccccc3)cc2s1	.	.	.	.	-	.
SMILES	HT1080 IDH1KD tx	DT40 TDP1 no CPT	IL1B secr inh	HT1080NT lethal	ALOX12 inh	DT40 TDP1 CPT
Cc1cc(NC(=O)C2CCCCC2)n(-c2nc3ccccc3[nH]2)n1	?	16µM	-	?	-	23µM
CC(=O)Nc1cc(-c2ccc(N)cc2)cn2c(-c3cccc(C(F)(F)F)c3)cnc12	-	16µM	-	-	?	16µM
C[C@H](NC(=O)c1nc[nH]c1C(=O)NC(c1ccccc1)c1ccccc1)C(=O)OC(C)(C)C	?	?	?	?	-	-
COC(=O)CC1CCCCN1CC(=O)NC(=O)NCc1ccco1 (centres undefined)	.	.	.	.	-	.
CN(C(=O)CSc1nnc(-c2ccc(F)cc2)c2ccccc12)C1CCS(=O)(=O)C1 (centres undefined)	?	-	-91	-	-	-
Oc1ccc(Cl)cc1/C=N/c1nccs1	?	11µM	-	-	-	13µM
COc1cccc(-c2nnn(CC(=O)N3CCC(c4nc5ccccc5s4)CC3)n2)c1	.	.	.	.	-	.
Cc1ccc(-c2nnc3c4ccccc4c(C)nn23)cc1S(=O)(=O)N1CCN(CCO)CC1	-	18µM	?	-	-	?
CCn1c(SCC(=O)c2ccccc2)nc2sc3c(c2c1=O)CCN(C)C3	-	21µM	-	-	-	23µM
Cc1c(C(=O)N/N=C/c2cccnc2)sc(N)c1C#N	-	-	-62.8	-	-	-
Clc1ccc2c(c1)C(c1ccccc1)=Nc1ccc(Cl)cc1C(c1ccccc1)=N2	.	.	.	.	-	.
Cc1ccc(C(=O)CC(NCCO)C(=O)O)cc1 (centres undefined)	.	.	.	.	-	.
COCC(=O)Nc1ccc(-n2ccnc2-c2ccc(O)c(OC)c2)cc1C	.	.	.	.	-	.
COCCNC(=O)CN1C(=O)NC2(CCOc3ccccc32)C1=O (centres undefined)	-	-	-	-	-	-
COc1ccc(N2CC(O)(c3ccc(OC(F)F)cc3)[N+]3=C2CCCC3)cc1 (centres undefined)	-	?	-54	-	-	16µM
CCOC(=O)C1=C(c2ccccc2)N=c2sc(=Cc3cc(OC)c(OC)c(OC)c3)c(=O)n2C1c1cccs1 (centres undefined)	-	13µM	?	-	-	8.2µM
COc1ccc(-c2cc(C(C)=O)c(C)n2CCC(=O)Nc2ccc(C(F)(F)F)cc2)cc1	.	13µM	.	.	-	12µM
CCCC[C@@H]1CNCCN1CCc1cccc2ccccc12	-	18.4µM	?	-	-	23.1µM
CCOc1ccc2c(n1)CCN(C(=O)CCC1CCCC1)C2	.	.	.	.	-	.
CC(C)OC(=O)NCCOC(N)=O	.	.	.	.	-	.
Cc1ccccc1NC(=O)/C(C#N)=C/c1ccccc1C(F)(F)F	-	?	-71.8	-	-	-
C/C=C/C=C/C(=O)OCc1nc2c(c(=O)[nH]c(=O)n2CCCC)n1C	.	.	.	.	-	.
CCn1nccc1C(=O)N1CC(Oc2ccccc2-c2nc(CCOC)no2)C1	.	.	.	.	-	.
